# Measurements reported in PubChem BioAssay (EPA / NIEHS).
# Where “and” joins values, the source holds several entries; their conditions need not be identical. Equal values may be shown once. Records with an inconclusive call do not appear. Calls of active or inactive are those of the source. How the source made its calls, unless noted: active means hit-call score of the fitted dose curve at least 0.9, where 1 is the maximum; inactive means score below 0.9.
# How the values were obtained:
# [1] = read-out: Monokine induced gamma interferon (MIG), CXCL9 (gene 4283); experiment: BSK_SAg_MIG: BioMAP Diversity Plus: SAg Assay for Monokine induced gamma interferon (MIG) Biomarker Activity (AID 2283092); conditions: primary human HUVEC with PBMC; actives raise or lower the signal
# In short: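 Values reflect bidirectional fitting of ELISA-measured MIG against DMSO vehicle, taken 24 h after dosing of a co-culture of human umbilical vein endothelial cells and peripheral blood mononuclear cells.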
# [2] = BSK_SAg_PBMCCytotoxicity: PBMC Cytotoxicity Assessment in the BioMAP Diversity Plus: SAg Assay (AID 2283093); conditions: primary human HUVEC with PBMC;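 further: PBMC viability measured as Alamar Blue reduction fluorescence at 546/580 nm; fitted both ways against DMSO so a hit may be loss or gain of signal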;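 on AC50: PBMC superantigen activated with SEB plus TSST-1 one hour after compound addition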
# In short: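 Compound added to 75,000 PBMC/well for 1 h; SEB and TSST-1 then added at 20 ng/mL final each; 90 h incubation; Alamar Blue 6 h; read 546/580 nm ex/em. Activity fitted bidirectionally relative to DMSO baseline.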
# [3] = read-out: Interleukin-8 (IL8), CXCL8 (gene 3576); experiment: BSK_SAg_IL8: BioMAP Diversity Plus: SAg Assay for Interleukin-8 (IL8) Biomarker Activity (AID 2283094); conditions: primary human HUVEC with PBMC; actives raise or lower the signal
# In short: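 ELISA read-out of IL-8 in a primary human vascular co-culture (umbilical vein endothelium plus PBMC), taken 24 h after compound addition. Values derive from bidirectional fits against DMSO negative controls.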
# [4] = BSK_SAg_Proliferation: Cell Proliferation Assessment in the BioMAP Diversity Plus: SAg Assay (AID 2283095); conditions: primary human HUVEC with PBMC;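 further: relative cell number as total protein by SRB absorbance in sub-confluent culture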
# In short: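 Cells (endothelium plus PBMC, human primary) were dosed with chemical, cultured 96 h, fixed in 10% TCA and stained with 0.1% SRB. Absorbance at 560 nm gave relative protein, fitted bidirectionally relative to DMSO.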
# [5] = BSK_SAg_SRB: Viability Assessment in the BioMAP Diversity Plus: SAg Assay (AID 2283096); conditions: primary human HUVEC with PBMC;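 further: cells read one day after compound addition; hits may be either gain or loss of signal compared with DMSO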
# In short: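 Total protein by sulforhodamine B staining, 24 h after dosing, in HUVEC–PBMC co-culture; DMSO-referenced bidirectional fitting.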
# [6] = molecular target: human CYP2D6, CYP2D6 (gene 1565) (UniProt P10635); experiment: NVS_ADME_hCYP2D6: NovaScreen (NVS) CYP450-related Enzyme Activity (ADME) Assay for human CYP2D6 (AID 2283107; active means hit-call score of the fitted dose curve at least 0.9, where 1 is the maximum)
# human CYP2D6, CYP2D6 (gene 1565), sequence (P10635 whole entry, looked up): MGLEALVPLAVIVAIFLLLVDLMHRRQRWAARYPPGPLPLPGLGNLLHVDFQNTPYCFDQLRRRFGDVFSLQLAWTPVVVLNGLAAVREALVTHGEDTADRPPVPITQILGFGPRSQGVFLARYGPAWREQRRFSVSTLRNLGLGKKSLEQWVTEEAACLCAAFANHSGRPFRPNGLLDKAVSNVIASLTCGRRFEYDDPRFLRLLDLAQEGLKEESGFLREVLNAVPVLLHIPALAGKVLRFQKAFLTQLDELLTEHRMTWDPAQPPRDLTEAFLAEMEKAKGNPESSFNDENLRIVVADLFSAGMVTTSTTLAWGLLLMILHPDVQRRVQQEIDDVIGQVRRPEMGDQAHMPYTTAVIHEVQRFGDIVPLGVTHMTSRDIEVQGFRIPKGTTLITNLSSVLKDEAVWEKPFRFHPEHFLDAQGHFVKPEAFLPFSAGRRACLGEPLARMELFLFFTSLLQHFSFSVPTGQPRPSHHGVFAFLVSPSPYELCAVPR
# In short: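 Compounds were first tested in duplicate at 10 uM against recombinant enzyme produced in insect cells, with substrate turnover measured by fluorescence after 1 hour. Decreased signal, referenced to acetonitrile vehicle, was taken as reduced enzyme activity. Active chemicals went on to concentration-response testing.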
# [7] = molecular target: human CYP19A1, CYP19A1 (gene 1588) (UniProt P11511); experiment: NVS_ADME_hCYP19A1: NovaScreen (NVS) CYP450-related Enzyme Activity (ADME) Assay for human CYP19A1 (AID 2283098; active means hit-call score of the fitted dose curve at least 0.9, where 1 is the maximum)
# human CYP19A1, CYP19A1 (gene 1588), sequence (P11511 whole entry, looked up): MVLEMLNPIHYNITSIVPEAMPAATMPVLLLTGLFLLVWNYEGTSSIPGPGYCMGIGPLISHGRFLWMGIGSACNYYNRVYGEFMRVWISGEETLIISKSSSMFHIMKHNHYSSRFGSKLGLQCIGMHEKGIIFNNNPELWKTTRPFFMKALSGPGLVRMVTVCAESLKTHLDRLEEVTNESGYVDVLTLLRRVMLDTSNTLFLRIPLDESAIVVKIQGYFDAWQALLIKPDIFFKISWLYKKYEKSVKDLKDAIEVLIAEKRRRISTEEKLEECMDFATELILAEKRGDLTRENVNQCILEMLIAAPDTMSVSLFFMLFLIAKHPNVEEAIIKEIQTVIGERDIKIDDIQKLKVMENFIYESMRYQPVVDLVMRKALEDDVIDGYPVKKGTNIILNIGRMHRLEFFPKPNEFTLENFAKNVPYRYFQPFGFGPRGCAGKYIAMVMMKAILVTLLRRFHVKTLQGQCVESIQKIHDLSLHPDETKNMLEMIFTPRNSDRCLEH
# In short: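 Biochem, cell-free; recombinant enzyme + specific substrate; fluorescence intensity at 0.5 h post-dose; 10 uM duplicate primary, conc. series for actives; acetonitrile = negative control/baseline; positive and negative controls on every plate.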
# [8] = molecular target: Cytochrome P450 2C18 (Homo sapiens) (UniProt P33260); experiment: NVS_ADME_hCYP2C18: NovaScreen (NVS) CYP450-related Enzyme Activity (ADME) Assay for human CYP2C18 (AID 2283103)
# Cytochrome P450 2C18 (Homo sapiens), sequence (P33260 whole entry, looked up): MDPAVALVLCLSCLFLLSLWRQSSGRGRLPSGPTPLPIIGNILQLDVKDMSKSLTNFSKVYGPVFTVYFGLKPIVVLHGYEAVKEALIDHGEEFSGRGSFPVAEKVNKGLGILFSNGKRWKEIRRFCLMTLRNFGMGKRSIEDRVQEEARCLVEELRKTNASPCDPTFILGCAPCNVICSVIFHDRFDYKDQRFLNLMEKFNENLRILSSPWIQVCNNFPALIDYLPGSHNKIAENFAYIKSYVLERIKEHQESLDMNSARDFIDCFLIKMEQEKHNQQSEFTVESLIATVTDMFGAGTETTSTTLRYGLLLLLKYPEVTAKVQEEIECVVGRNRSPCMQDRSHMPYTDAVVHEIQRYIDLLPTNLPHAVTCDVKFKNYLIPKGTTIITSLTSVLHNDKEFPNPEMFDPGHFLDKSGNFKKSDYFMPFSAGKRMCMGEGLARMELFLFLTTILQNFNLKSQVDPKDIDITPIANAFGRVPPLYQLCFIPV
# In short: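 Cell-free recombinant human CYP2C18 with fluorogenic substrate; fluorescence intensity read 0.5 h after dosing. Single-point screen at 10 uM in duplicate, then concentration-response up to 20 uM; loss of signal fitted against acetonitrile baseline.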
# [9] = molecular target: human CYP2B6, CYP2B6 (gene 1555) (UniProt P20813); experiment: NVS_ADME_hCYP2B6: NovaScreen (NVS) CYP450-related Enzyme Activity (ADME) Assay for human CYP2B6 (AID 2283101; active means hit-call score of the fitted dose curve at least 0.9, where 1 is the maximum)
# human CYP2B6, CYP2B6 (gene 1555), sequence (P20813 whole entry, looked up): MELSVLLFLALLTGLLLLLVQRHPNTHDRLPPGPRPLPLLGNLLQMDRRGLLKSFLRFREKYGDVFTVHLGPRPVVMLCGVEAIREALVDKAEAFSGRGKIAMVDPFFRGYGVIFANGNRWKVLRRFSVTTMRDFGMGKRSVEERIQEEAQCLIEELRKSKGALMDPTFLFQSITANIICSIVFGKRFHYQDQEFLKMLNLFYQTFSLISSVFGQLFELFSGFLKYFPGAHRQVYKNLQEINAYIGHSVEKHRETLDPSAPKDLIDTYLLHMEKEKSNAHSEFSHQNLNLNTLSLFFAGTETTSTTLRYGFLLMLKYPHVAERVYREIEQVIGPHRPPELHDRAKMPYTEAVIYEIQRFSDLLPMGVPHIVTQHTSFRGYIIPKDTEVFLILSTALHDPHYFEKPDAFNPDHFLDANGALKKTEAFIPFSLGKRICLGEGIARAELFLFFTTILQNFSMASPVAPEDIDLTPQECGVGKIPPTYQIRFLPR
# Protocol: NVS_ADME_hCYP2B6 is a biochemical, single-readout assay that uses extracted gene-proteins in a cell-free assay. Measurements were taken 1 hour after chemical dosing in a 96-well plate.NVS_ADME_hCYP2B6 is one of one assay component(s) measured or calculated from the NVS_ADME_hCYP2B6 assay. It is designed to make measurements of enzyme activity, a form of enzyme reporter, as detected with fluorescence intensity signals by Fluorescence technology.Data from the assay component NVS_ADME_hCYP2B6 was analyzed into 1 assay endpoint. This assay endpoint, NVS_ADME_hCYP2B6, was analyzed in the positive analysis fitting direction relative to Acetonitrile as the negative control and baseline of activity. Using a type of enzyme reporter, loss-of-signal activity can be used to understand changes in the enzymatic activity as they relate to the gene CYP2B6. Furthermore, this assay endpoint can be referred to as a primary readout, because this assay has produced multiple assay endpoints where this one serves a enzymatic activity function. To generalize the intended target to other relatable targets, this assay endpoint is annotated to the cyp intended target family, where the subfamily is xenobiotic metabolism. […]
# [10] = molecular target: human CYP1A2, CYP1A2 (gene 1544) (UniProt P05177); experiment: NVS_ADME_hCYP1A2: NovaScreen (NVS) CYP450-related Enzyme Activity (ADME) Assay for human CYP1A2 (AID 2283102; active means hit-call score of the fitted dose curve at least 0.9, where 1 is the maximum;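 further: fluorescence from turnover of a fluorogenic substrate by recombinant insect-cell CYP1A2; potency for inhibition since loss of fluorescence marks reduced CYP1A2 activity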)
# human CYP1A2, CYP1A2 (gene 1544), sequence (P05177 whole entry, looked up): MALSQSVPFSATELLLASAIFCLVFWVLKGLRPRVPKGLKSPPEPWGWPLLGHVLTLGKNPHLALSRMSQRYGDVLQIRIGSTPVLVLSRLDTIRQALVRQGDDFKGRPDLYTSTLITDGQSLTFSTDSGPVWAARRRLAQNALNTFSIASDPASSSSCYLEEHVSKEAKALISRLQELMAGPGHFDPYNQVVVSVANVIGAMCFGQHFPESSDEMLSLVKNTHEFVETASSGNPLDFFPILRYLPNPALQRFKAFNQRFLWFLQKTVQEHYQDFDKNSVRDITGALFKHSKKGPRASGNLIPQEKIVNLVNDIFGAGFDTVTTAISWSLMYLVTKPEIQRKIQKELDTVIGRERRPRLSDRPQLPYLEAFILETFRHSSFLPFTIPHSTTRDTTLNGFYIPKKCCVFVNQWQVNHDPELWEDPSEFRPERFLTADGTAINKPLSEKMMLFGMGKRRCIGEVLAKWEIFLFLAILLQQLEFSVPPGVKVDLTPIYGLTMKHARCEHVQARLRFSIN
# In short: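 Compounds were tested at 10 uM in duplicate against recombinant CYP1A2 produced in insect cells. Enzyme activity was measured by fluorescence 0.5 h after dosing, with loss of signal versus acetonitrile control. Active compounds were re-tested in concentration series.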
smiles,measurement,setting,value
Nc1ccc(N)cc1,outcome,[1],inactive
same,outcome,[2],inactive
same,outcome,[3],inactive
same,outcome,[4],inactive
same,outcome,[5],inactive
same,outcome,[6],inactive
O=c1oc2ccccc2c(O)c1C(CC(O)c1ccc(-c2ccc(Br)cc2)cc1)c1ccccc1 (configuration not stated),AC50,[1],33.3 µM (active)
same,AC50,[2],23.5 µM (active)
same,outcome,[3],inactive
same,AC50,[4],26.4 µM (active)
same,AC50,[5],19.1 µM (active)
O=c1nc(O)n(Cl)c(=O)n1Cl,outcome,[7],inactive
O=C1C=CC(=O)c2ccccc21,AC50,[1],1.53 µM (active)
same,AC50,[2],0.102 µM (active)
same,AC50,[3],0.709 µM (active)
same,AC50,[4],0.125 µM (active)
same,AC50,[5],5.33 µM (active)
CCCCCCCCCCCCN(C)C,outcome,[1],inactive
same,outcome,[2],inactive
same,outcome,[3],inactive
same,outcome,[4],inactive
same,outcome,[5],inactive
CC1(C)[C@H](C(=O)O[C@H](C#N)c2cccc(Oc3ccccc3)c2)[C@@H]1/C=C(\Cl)C(F)(F)F,outcome,[1],inactive
same,outcome,[2],inactive
same,outcome,[3],inactive
same,AC50,[4],17.1 µM (active) and 3.97 µM (active)
same,outcome,[5],inactive
same,AC50,[8],0.951 µM (active)
CC(C)(C)c1ccccc1O,outcome,[1],inactive
same,outcome,[2],inactive
same,outcome,[3],inactive
same,outcome,[4],inactive
same,outcome,[5],inactive
same,outcome,[9],inactive
CCOP(=S)(OCC)SCS(=O)(=O)C(C)(C)C,outcome,[1],inactive
same,outcome,[2],inactive
same,outcome,[3],inactive
same,outcome,[4],inactive
same,outcome,[5],inactive
Oc1c(Br)cc(Br)cc1Br,outcome,[1],inactive
same,outcome,[2],inactive
same,outcome,[3],inactive
same,AC50,[4],20 µM (active)
same,AC50,[5],31.7 µM (active)
CC(C)O.CC(C)O.OCCN(CCO)CCO.OCCN(CCO)CCO.[Ti],outcome,[1],inactive
same,outcome,[2],inactive
same,outcome,[3],inactive
same,outcome,[4],inactive
same,outcome,[5],inactive
[Cl][Sn]([c]1ccccc1)([c]1ccccc1)[c]1ccccc1,AC50,[1],0.259 µM (active)
same,AC50,[2],0.125 µM (active)
same,AC50,[3],0.253 µM (active)
same,AC50,[4],0.0609 µM (active)
same,AC50,[5],0.337 µM (active)
same,AC50,[6],0.997 µM (active)
CCOCn1c(-c2ccc(Cl)cc2)c(C#N)c(Br)c1C(F)(F)F,AC50,[10],1.35 µM (active)
Oc1c(Cl)cc(Cl)cc1Cl,outcome,[1],inactive
same,outcome,[3],inactive
same,outcome,[4],inactive
same,outcome,[5],inactive
CCCCCCCCCCCCc1cccc(S(=O)(=O)O)c1,outcome,[1],inactive
same,outcome,[2],inactive
same,outcome,[3],inactive
same,outcome,[4],inactive
same,outcome,[5],inactive
N#CCCC(Br)(C#N)CBr (configuration not stated),AC50,[1],30 µM (active)
same,AC50,[2],2.52 µM (active)
same,AC50,[3],20 µM (active)
same,AC50,[4],1.12 µM (active)
same,AC50,[5],11.5 µM (active)
same,AC50,[6],3.08 µM (active)
C=CC(Cl)CCl (configuration not stated),outcome,[1],inactive
same,outcome,[2],inactive
same,outcome,[3],inactive
same,outcome,[4],inactive
same,outcome,[5],inactive
Cc1cc(Cl)ccc1N,outcome,[1],inactive
same,outcome,[2],inactive
same,outcome,[3],inactive
same,outcome,[4],inactive
same,outcome,[5],inactive
CN(C)C(=S)S,outcome,[1],inactive
same,AC50,[2],0.148 µM (active)
same,outcome,[3],inactive
same,AC50,[4],0.488 µM (active)
same,outcome,[5],inactive
same,AC50,[10],5.64 µM (active)
O=C(N[C@H]1CN2CCC1CC2)c1ccc2c(c1)OCCO2,outcome,[1],inactive
same,outcome,[2],inactive
same,outcome,[3],inactive
same,outcome,[4],inactive
same,outcome,[5],inactive
